PubChem BioAssay (NCATS)
Values joined by “and” are separate entries in the source; they are usually repeats but may differ in a detail not shown here. Equal values may be shown once. Records with an inconclusive call do not appear. Active and inactive are the calls of the source. Unless noted, calls follow the shape of the dose curve; as a rule, active = well fitted curve in either direction with a large enough effect (not every such curve was filed as active); inconclusive = small, poorly fitted or top-dose-only effect, or another doubt; inactive = flat fitted curve, though single readings scatter.

How the values were obtained:
[1] = AP1 Signaling Pathway (AID 357);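 also: ME-180 reporter cells stimulated with EGF at its EC50 level; % is scaled to controls: 0 for no effect and ±100 for the full control effect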
Outline: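 Read-out was the 460nm/530nm emission ratio (excitation 405nm) after CCF4 loading for 2.5 hours at room temperature. Cells carried an AP-1-driven beta-lactamase reporter, were stimulated with EC50 EGF plus compound for 5 hours, and AC50 values came from titrations.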

[2] = biological target: Cytochrome P450 1A2 (Homo sapiens) (UniProt P05177); assay: p450-cyp1a2 (AID 410; calls by dose curve; also: potency is read from the fitted curve at half-maximal effect;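 as to activity change, negative = inhibition: -100% = full effect of reference inhibitor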)
Outline: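 O-Demethylation of luciferin 6' methyl ether by human CYP1A2 is monitored as luciferase luminescence. Substrate sits at Km (100uM); enzyme is 20nM. Values are scaled to 57 uM furafylline as maximal inhibition.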

[3] = biological target: Glucocorticoid receptor (Homo sapiens) (UniProt P04150); assay: GR-GFP Redistribution (AID 450;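 active = compounds whose dose series gives a full or clear partial fitted curve of increased nuclear translocation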; also: potency is read from the fitted curve at half-maximal effect); conditions: U2OS GR-GFP nuclear translocation, laser cytometry, 2 h
[4] = biological target: Glucocorticoid receptor (Homo sapiens) (UniProt P04150); assay: GR-EFC Redistribution (AID 451; calls by dose curve; also: potency is read from the fitted curve at half-maximal effect); conditions: CHO-K1 GR-EFC translocation, beta-gal luminescence, 2 h
Outline: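 CHO-K1 cells expressing nuclear EA and GR-ED fragments of b-gal; compounds titrated up to 46 uM final, 2 h at 37 C. GR nuclear translocation read as complemented b-gal luminescence after 1 h RT detection.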

[5] = NFAT Signaling Pathway (AID 444); conditions: Jurkat NFAT-bla M1, carbachol, beta-lactamase ratio, 5 h;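 also: carbachol stimulus at about its EC50 of 1 µM final; % is scaled to controls: 0 for no effect and ±100 for the full control effect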
Outline: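 Jurkat cells with NFAT-driven β-lactamase reporter and co-expressed M1 receptor, stimulated with carbachol (final 1 uM, ~EC50), compound titration, 5 h at 37 °C. CCF4 loaded 1 h at RT; 460/530 nm ratio gave %activity and AC50.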

[6] = Stat Signaling Pathway (AID 446);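 also: ME-180 cervical cancer cells given 40 pM IL-6 alongside compound; SIE-controlled beta-lactamase reporter measured as 460/530 nm FRET emission ratio; % is scaled to controls: 0 for no effect and ±100 for the full control effect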
Outline: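 FRET read-out (405 nm excitation, 460/530 nm emission) of a beta-lactamase reporter under a STAT-inducible element in ME-180 cervical carcinoma cells. Cells with compound receive 40 pM IL-6 for 5 h. Values are normalised to AC90 stimulation and AC90 JAK-inhibitor controls.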

[7] = biological target: Lysosomal acid glucosylceramidase (Homo sapiens) (UniProt P04062); assay: Glucocerebrosidase-p2 (AID 348; in the data active = potency below about 10 µM; also: potency is read from the fitted curve at half-maximal effect); conditions: purified GBA, blue fluorogenic substrate, 40 min
Outline: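 Normal human glucocerebrosidase (0.2 nM) with blue fluorogenic substrate (80 uM final) in citrate/phosphate pH 5.9 with 10mM sodium taurocholate, 0.01% tween-20; 40 min RT, NaOH/glycine stop; fluorescence Ex 365/Em 440; AC50 from a titration from 0.6 nM upwards.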

[8] = biological target: Mitogen-activated protein kinase 10 (Mus musculus) (UniProt Q61831); assay: JNK3 AlphaScreen Assay (AID 530);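 also: kinase came from lysate of stimulated human HepG2 cells; signal reports phosphorylation of biotinylated GST-cJun 1-79 at Ser73 with 10 µM ATP; % is scaled to controls: 0 for no effect and ±100 for the full control effect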
Outline: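 Activity was read by AlphaScreen after JNK3-containing HepG2 lysate (cytokine pre-activated) phosphorylated biotinylated GST-cJun with 10 uM ATP at room temperature. Phospho-Ser73 cJun antibody with Protein-A acceptor beads provided detection.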

[9] = Cell Viability - BJ (AID 421; calls by dose curve;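 also: potency is read from the fitted curve at half-maximal effect; cells exposed to compound for 40 hours at 37 °C before readout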); conditions: BJ fibroblast viability, qHTS
Outline: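 Cytotoxicity as drop in intracellular ATP (CellTiter-Glo, 20 min RT) after 40 hr compound exposure of BJ fibroblasts at 37 °C. Titrations scaled between DMSO and 100 uM tamoxifen, Hill-fitted for AC50.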

[10] = Cell Viability - Jurkat (AID 426;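 active = dose-dependent loss of cell ATP signal giving a full or clear fitted curve, ranked by lower potency value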;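 also: potency is read from the fitted curve at half-maximal effect; cells exposed to compound for 40 hours at 37 °C before ATP read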); conditions: qHTS
Outline: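 Cells of the human T-cell leukemia line Jurkat (E6-1) are seeded at 5000 per well, treated with compound across a concentration range for 40 hours at 37 °C, then lysed with CellTiter-Glo; luminescence reports ATP.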

[11] = Cell Viability - HepG2 (AID 433; calls by dose curve;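 also: potency is read from the fitted curve at half-maximal effect; potency for ATP loss meaning cytotoxicity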); conditions: qHTS
Outline: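 Cytotoxicity is scored as loss of intracellular ATP in HepG2 cells exposed to compounds for 40 h. Concentration-response curves, normalized to DMSO and 100 uM tamoxifen, give AC50 values.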

[12] = Cell Viability - MRC5 (AID 434; calls by dose curve;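 also: potency is read from the fitted curve at half-maximal effect; potency reflects cytotoxicity seen as loss of intracellular ATP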); conditions: MRC5 lung fibroblast viability, qHTS
Outline: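 ATP luminescence read-out (CellTiter-Glo, 20 min RT) after 40 hr, 37 °C compound exposure of 1500 MRC5 cells/well. Data normalized to DMSO (basal) and 100 uM tamoxifen (100% inhibition); AC50 from standard Hill equation.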

[13] = Cell Viability - SK-N-SH (AID 435; calls by dose curve;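 also: potency is read from the fitted curve at half-maximal effect; compound exposure lasted 40 h at 37 °C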); conditions: SK-N-SH neuroblastoma cell viability qHTS
Outline: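 Cells seeded at 1500 per well and incubated 5 hr at 37 °C. Compound added, then 40 hr at 37 °C. CellTiter-Glo added, 20 min at room temperature, luminescence read.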

[14] = Cell Viability - N2a (AID 540; active = well fitted curve in the direction sought with a large enough effect; an effect the other way counts as inactive or inconclusive;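 also: cells exposed to compound for 40 h at 37 °C; plate controls were DMSO alone for no effect and tamoxifen control for full effect; nearly all actives have a fitted effect of over 45% in size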)
Outline: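 Cytotoxicity was scored as loss of cellular ATP in N2a cells, a mouse neuroblastoma line. Compounds are applied in a qHTS concentration series for 40 hr at 37 °C.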

[15] = Cell Viability - NIH 3T3 (AID 541; active = well fitted curve in the direction sought with a large enough effect; an effect the other way counts as inactive or inconclusive;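 also: plate controls were DMSO alone for no effect and tamoxifen positive control for full effect; nearly all actives have a fitted effect of over 25% in size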); conditions: NIH 3T3 cell viability, qHTS; activity change, negative = cytotoxicity: at 92.2 µM (top of the series)
Outline: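 Cells seeded at 1000/well, rested 5 hr at 37 °C, then dosed and incubated 40 hr at 37 °C. CellTiter-Glo added, 20 min room temperature, luminescence read. AC50 by Hill fit.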

[16] = Cell Viability - HUV-EC-C (AID 542; active = well fitted curve in the direction sought with a large enough effect; an effect the other way counts as inactive or inconclusive; also: % is scaled to controls: 0 for no effect and ±100 for the full control effect; nearly all actives have a fitted effect of over 35% in size)
Outline: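 Cells were seeded at 1000 per well and incubated 5 hr at 37 °C before compound addition. After 40 hr at 37 °C, CellTiter-Glo reagent was added for 20 min and luminescence read. AC50 values came from Hill-equation modelling.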

[17] = Cell Viability - SH-SY5Y (AID 544; active = well fitted curve in the direction sought with a large enough effect; an effect the other way counts as inactive or inconclusive;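 also: 0% = DMSO alone and -100% = 100 µM tamoxifen; nearly all actives have a fitted effect of over 55% in size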); conditions: SH-SY5Y neuroblastoma cell viability; viability change, negative = cytotoxic: at 92.2 µM (top of the series)
Outline: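 Cells were plated at 1500 per well and allowed 5 hr at 37 °C. Compounds were added across a concentration range and incubated 40 hr at 37 °C. CellTiter-Glo was added for 20 min at room temperature before luminescence reading.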

[18] = Cell Viability - Mesenchymal (AID 546; active = well fitted curve in the direction sought with a large enough effect; an effect the other way counts as inactive or inconclusive;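 also: cells exposed to compound for 40 hours before reading; 0% = DMSO only and -100% = 100 µM tamoxifen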)
Outline: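 Human renal mesenchymal cells (glomerulus-derived), 1000 cells/well, 5 hr 37 °C pre-incubation; compound 40 hr, 37 °C; CellTiter-Glo, 20 min RT; luminescence; AC50 via Hill equation.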

[19] = Cellular Toxicity (caspase-3) HepG2 (AID 654; active = well fitted curve in the direction sought with a large enough effect; an effect the other way counts as inactive or inconclusive;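 also: cells exposed to compound for 16 hours before reading; 0% = DMSO alone and 100% = caspase signal from 100 µM tamoxifen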)
Outline: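 Caspase 3/7 activation in HepG2 is measured as rising luminescence after a 16 hr treatment at 37 °C. Values are scaled between DMSO basal and 100 uM tamoxifen, and AC50 is fitted with the Hill equation.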

[20] = Cell Viability - H-4-II-E (AID 543; active = well fitted curve in the direction sought with a large enough effect; an effect the other way counts as inactive or inconclusive; also: % is scaled to controls: 0 for no effect and ±100 for the full control effect; nearly all actives have a fitted effect of over 35% in size)
Outline: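 Cells seeded at 1500 per well and rested 5 hr; compounds added; 40 hr incubation at 37 °C; CellTiter-Glo added, 20 min at room temperature; luminescence read. Hill-equation fits gave AC50.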

[21] = at 17.2 µM (top of the series) unless noted

Chain of Cytochrome P450 1A2 (Homo sapiens) (P05177 whole entry, looked up): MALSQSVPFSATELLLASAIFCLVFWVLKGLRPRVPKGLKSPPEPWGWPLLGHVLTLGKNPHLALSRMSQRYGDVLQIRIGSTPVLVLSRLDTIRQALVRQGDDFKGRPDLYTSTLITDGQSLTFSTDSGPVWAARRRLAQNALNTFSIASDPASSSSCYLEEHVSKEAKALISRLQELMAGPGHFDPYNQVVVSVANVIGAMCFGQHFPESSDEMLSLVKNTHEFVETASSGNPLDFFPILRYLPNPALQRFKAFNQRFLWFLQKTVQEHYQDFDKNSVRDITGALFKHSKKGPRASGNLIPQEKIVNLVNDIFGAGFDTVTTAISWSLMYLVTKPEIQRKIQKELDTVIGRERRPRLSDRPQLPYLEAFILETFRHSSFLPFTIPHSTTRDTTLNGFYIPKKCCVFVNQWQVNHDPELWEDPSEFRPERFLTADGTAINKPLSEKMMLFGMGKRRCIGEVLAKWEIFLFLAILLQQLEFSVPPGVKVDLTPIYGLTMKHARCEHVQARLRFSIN
Chain of Glucocorticoid receptor (Homo sapiens) (P04150 whole entry, looked up, the tested form may be a part): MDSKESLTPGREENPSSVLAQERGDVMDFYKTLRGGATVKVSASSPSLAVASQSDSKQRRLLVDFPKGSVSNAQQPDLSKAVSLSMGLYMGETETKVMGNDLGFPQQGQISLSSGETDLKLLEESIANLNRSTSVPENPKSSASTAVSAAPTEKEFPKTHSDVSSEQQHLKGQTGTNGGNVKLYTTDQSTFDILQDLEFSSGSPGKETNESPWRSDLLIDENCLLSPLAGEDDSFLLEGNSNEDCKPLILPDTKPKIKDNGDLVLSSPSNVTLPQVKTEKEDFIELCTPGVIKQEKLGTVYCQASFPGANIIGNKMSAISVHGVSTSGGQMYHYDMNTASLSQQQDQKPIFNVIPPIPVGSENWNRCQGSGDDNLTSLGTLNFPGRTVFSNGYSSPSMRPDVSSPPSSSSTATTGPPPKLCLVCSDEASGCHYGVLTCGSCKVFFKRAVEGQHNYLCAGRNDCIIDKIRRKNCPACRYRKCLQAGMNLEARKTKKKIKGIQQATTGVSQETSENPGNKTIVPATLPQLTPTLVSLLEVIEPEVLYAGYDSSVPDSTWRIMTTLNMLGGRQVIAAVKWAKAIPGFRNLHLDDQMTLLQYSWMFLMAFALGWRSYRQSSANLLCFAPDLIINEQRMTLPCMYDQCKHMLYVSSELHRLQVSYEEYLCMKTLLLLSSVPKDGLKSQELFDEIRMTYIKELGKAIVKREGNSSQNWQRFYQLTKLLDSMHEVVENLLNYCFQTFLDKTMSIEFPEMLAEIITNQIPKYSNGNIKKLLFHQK
Chain of Lysosomal acid glucosylceramidase (Homo sapiens) (P04062 whole entry, looked up): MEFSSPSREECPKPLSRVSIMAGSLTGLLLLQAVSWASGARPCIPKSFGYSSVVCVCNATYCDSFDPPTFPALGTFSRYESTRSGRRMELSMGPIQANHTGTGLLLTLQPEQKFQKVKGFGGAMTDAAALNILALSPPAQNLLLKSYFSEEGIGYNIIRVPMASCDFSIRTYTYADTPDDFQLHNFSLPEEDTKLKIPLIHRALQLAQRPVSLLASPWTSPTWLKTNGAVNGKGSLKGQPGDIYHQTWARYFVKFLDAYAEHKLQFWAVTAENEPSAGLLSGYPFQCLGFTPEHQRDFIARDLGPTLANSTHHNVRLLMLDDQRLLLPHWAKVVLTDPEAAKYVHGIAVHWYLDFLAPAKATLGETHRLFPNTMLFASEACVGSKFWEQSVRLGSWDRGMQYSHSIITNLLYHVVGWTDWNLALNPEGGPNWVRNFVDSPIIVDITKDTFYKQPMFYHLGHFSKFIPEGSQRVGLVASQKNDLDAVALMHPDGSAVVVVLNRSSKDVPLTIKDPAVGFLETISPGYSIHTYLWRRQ

C[N+]1(C)CCC(=C(c2ccccc2)c2ccccc2)CC1
inactive: outcome [1] | Potency [2] | Potency [3] > 20.6 µM | Potency [4] > 20.6 µM

O=C(CCCN1CC=C(n2c(=O)[nH]c3ccccc32)CC1)c1ccc(F)cc1
inactive: outcome [1] | Potency [2] | activity change, negative = inhibition [5, 21] -14.9% | outcome [6] | Potency [3] > 20.6 µM | Potency [4] > 20.6 µM

Nc1ccc(S(=O)(=O)Nc2cnc3ccccc3n2)cc1
inactive: Potency [7] > 11.4 µM | outcome [1] | Potency [2] | activity change, negative = inhibition ([5]; at 7.69 µM (top of the series)) -24.5% | activity change, negative = inhibition ([5]; at 17.2 µM (top of the series)) -5.07% | Potency [3] > 20.6 µM and > 46 µM | Potency [4] > 20.6 µM and > 9.22 µM | Potency [8]

Cc1c(-c2ccccc2)oc2c(C(=O)OCCN3CCCCC3)cccc2c1=O
inactive: outcome [1] | activity change, negative = inhibition [5, 21] -3.52% | Potency [3] > 20.6 µM | Potency [4] > 20.6 µM
active: Potency [2] 6.31 µM

O=C1C(O)=C(O)C(=O)C(O)=C1O
inactive: outcome [1] | Potency [2] | activity change, negative = inhibition [5, 21] -6.65% | Potency [3] > 20.6 µM | Potency [4] > 20.6 µM | Potency [8]

NC(N)=NCc1cccc(I)c1
active: Potency [2] 12.6 µM
inactive: outcome [1] | activity change, negative = inhibition [5, 21] -11.1% [at 38 µM] | Potency [3] > 46 µM | Potency [4] > 46 µM

O=C(O)CCc1nc2ccccc2[nH]1
inactive: Potency [7] > 11.4 µM | outcome [1] | activity change, negative = inhibition [5, 21] 5.96% [at 7.69 µM]

CCc1oc2ccccc2c1C(=O)c1cc(Br)c(O)c(Br)c1
inactive: Potency [7] > 11.4 µM | Potency [3] > 20.6 µM and > 46 µM | Potency [4] > 20.6 µM and > 9.22 µM

CCOC(=O)c1ccc(N)cc1
active: Potency [2] 2 µM
inactive: outcome [1] | activity change, negative = inhibition [5, 21] -2.56% | outcome [6] | Potency [3] > 20.6 µM | Potency [4] > 20.6 µM | Potency [8]

COc1cc(N)c(Cl)cc1C(=O)NC1CCN(Cc2ccccc2)CC1
active: Potency [2] 12.6 µM
inactive: outcome [1] | activity change, negative = inhibition [5, 21] -14.7% | Potency [3] > 20.6 µM | Potency [4] > 20.6 µM

CCCCNc1ccc(C(=O)OCCOCCOCCOCCOCCOCCOCCOCCOCCOC)cc1
inactive: outcome [1] | Potency [2] | activity change, negative = inhibition [5, 21] -6.05% | Potency [3] > 20.6 µM | Potency [4] > 20.6 µM

CN1CCC[C@@H]1CCO[C@](C)(c1ccccc1)c1ccc(Cl)cc1
inactive: outcome [1] | Potency [2] | Potency [8]

Cc1cc(-c2ccccc2)nnc1NCCN1CCOCC1
inactive: outcome [1] | activity change, negative = inhibition [5, 21] -10.7% and -25.7% | Potency [8]
active: Potency [2] 10 µM

CCOc1ccc(NC(C)=O)cc1
inactive: outcome [1] | Potency [9] > 92 µM | Potency [10] > 92 µM | Potency [11] > 92 µM | Potency [12] > 92 µM | Potency [13] > 92 µM | activity change, negative = inhibition [5, 21] 3.42% | outcome [6] | Potency [3] > 20.6 µM | Potency [4] > 20.6 µM | Potency [14] | activity change, negative = cytotoxicity [15] -21.8% | outcome [16] | viability change, negative = cytotoxic [17] -11.1% | outcome [18] | outcome [19]

CCCN(CCC)S(=O)(=O)c1ccc(C(=O)O)cc1
inactive: outcome [1] | Potency [2] | Potency [9] > 92 µM | Potency [10] > 92 µM | Potency [11] > 92 µM | Potency [12] > 92 µM | Potency [13] > 92 µM | activity change, negative = inhibition [5, 21] 1.18% and -1.81% | Potency [3] > 20.6 µM | Potency [4] > 20.6 µM | Potency [8] | Potency [14] | activity change, negative = cytotoxicity [15] -2.58% | outcome [16] | Potency [20] | viability change, negative = cytotoxic [17] -4.3% | outcome [18] | outcome [19]

CCc1cc(Cl)c(OC)c(C(=O)NC[C@@H]2CCCN2CC)c1O
inactive: outcome [1] | Potency [3] > 20.6 µM | Potency [4] > 20.6 µM | Potency [8]
active: Potency [2] 3.98 µM
